Test results published in PubChem BioAssay (NCI).
Where “and” joins values, the source holds several entries; their conditions need not be identical. Identical values can stand only once. The panel holds about 83,000 compounds, 20% with a hit somewhere; the sample as a whole holds those more often.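 Note: values are percent growth. 100 is the growth of untreated cells, values between 100 and 0 indicate rising inhibition; between -100 and 0 indicates cell death.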 Calls of active or inactive are those of the source. The calls were made as follows: active = growth percent below 10; inactive = the rest.

Legend:
Assay in all cases: NCI-60 one-dose screen, 48 h (100 = growth as untreated, 0 = no growth, -100 = all killed)
Conditions in all cases: 10 µM unless noted
[1] = system: NCI-H23 lung
[2] = system: NCI-H226 lung
[3] = system: NCI-H322M lung
[4] = system: HOP-62 NSCLC
[5] = system: NCI-H460 lung
[6] = system: HOP-92 NSCLC
[7] = system: NCI-H522 lung
[8] = system: A549/ATCC NSCLC
[9] = system: 786-0 renal
[10] = system: COLO 205 colon

Measured: growth

COc1cc2c(cc1OC)[C@@H]1C(=O)c3ccc4c(c3O[C@@H]1CO2)C[C@H](C(C)C)O4
inactive: [1] 34.2% | [2] 62.8% | [3] 82.1% | [4] 63.6% | [5] 51.5% | [6] 57.3% | [7] 30.5% | [8] 65.5% | [9] 60.2% | [10] 82.4%

O=C(Cc1ccccc1)NC(O)C(Cl)(Cl)Cl (stereo not given)
inactive: [1] 102% | [2] 97.2% | [3] 122% | [4] 110% | [5] 120% | [6] 123% | [7] 105% | [8] 96.3% | [9] 94.7% | [10] 118%

C[C@@H]1C/C=C\C(=O)O[C@H](/C=C/C#C/C=C/C(C)(C)[C@@H](O)c2cccc(O)c2Br)[C@@H](C)/C=C/[C@H](C)C[C@H](OC(N)=O)C1
inactive: [1] 40.6% | [2] 20.1% | [3] 54.1% | [4] 13.1% | [5] 17.1% | [7] 16.7% | [8] 28.5% | [9] 37.2%
active: [6] 9.34% | [10] -26.1%

CN(C)c1ccc([N+](=O)[O-])c([N+](=O)[O-])c1
-70.3% (active) and 64.7% (inactive): [7]
inactive: [1] 109% and 96.9% | [2] 113% and 105% | [3] 111% and 101% | [4] 113% and 122% | [5] 110% and 109% | [6] 101% and 104% | [8] 101% and 88.3% | [9] 116% and 106% | [10] 106% and 122%

CC12CCC3C4CCC(=O)C=C4CCC3C1CC1CC(=O)OC12 (stereo not given)
inactive: [1] 96.2% | [2] 93.7% | [3] 89.9% | [4] 88% | [5] 104% | [6] 92.7% | [7] 79% | [8] 84.5% | [9] 107% | [10] 105%

O=C(Cc1ccccc1)c1ccccc1
inactive: [1] 94.5% | [2] 102% | [3] 103% | [4] 98.5% | [5] 98.9% | [6] 88.1% | [7] 103% | [8] 107% | [9] 102% | [10] 102%

CCC1CCC(=O)O1 (stereo not given)
inactive: [1] 110% and 111% | [2] 97.4% and 110% | [3] 102% and 104% | [4] 96.9% and 115% | [5] 103% and 110% | [6] 123% | [7] 85.1% and 105% | [8] 112% and 105% | [9] 98.1% and 107% | [10] 104% and 125%

O=C1NC(=O)C(=C/C=C/c2ccccc2)C(=O)N1
active: [1] -49% | [7] 6.24% | [9] -25.4% | [10] -47.1%
inactive: [2] 62.7% | [3] 97% | [4] 48.2% | [5] 33.1% | [6] 92.8% | [8] 80.2%

O=c1[nH]c(=O)[nH]c(=O)[nH]1
inactive: [1] 97.9% | [2] 122% | [3] 104% | [4] 85.2% | [5] 111% | [6] 113% | [7] 95.5% | [8] 108% | [9] 96.9% | [10] 115%

S=P(SP(=S)(c1ccccc1)c1ccccc1)(c1ccccc1)c1ccccc1
inactive: [1] 99% | [2] 96.6% | [3] 107% | [4] 111% | [5] 107% | [6] 86.7% | [7] 88.5% | [8] 106% | [9] 110% | [10] 118%

Cc1cc(N(CCCl)CCCl)ccc1/C=N\NC(=O)c1cccnc1
-36.1% (active) and 11.8% (inactive): [2]
inactive: [1] 66.1% and 73.8% | [3] 108% and 97.9% | [4] 80.4% and 87.5% | [5] 21.2% and 28.7% | [6] 88.9% and 94.3% | [7] 82.3% and 105% | [8] 73.5% and 82.5% | [9] 81.1% and 84% | [10] 94.1% and 102%

CC[C@H](C)[C@H](NC(=O)[C@H]1CCCCN1C)C(=O)N(C)[C@H](C[C@@H](OC(C)=O)c1nc(C(=O)N[C@@H](Cc2ccccc2)C[C@H](C)C(=O)O)cs1)C(C)C
inactive: [1] 25.9% | [2] 11.6% | [3] 51.5% | [4] 12.2% | [5] 11% | [6] 14.8% | [8] 10.2% | [9] 15.6%
active: [7] -47.1% | [10] -80.3%
